Screening results as filed in PubChem.
Only some compounds are listed: those with a hit (about 9.4% of all), similar ones and a draw of the others.
ELG1 genotox = inducers of genotoxicity in HEK293T ELG1-luciferase cells; HEK293T ELG1-luciferase reporter, luminescence, 16 h; Potency, µM (series often up to 46 µM), inactives show at the top dose activity change, positive = activation, actives largely listed as activators; hit rate 1.3% among 330,000; note: % of control where 0% means no effect; nearly all actives have a fitted effect of over 60% in size
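Quantitative HTS format in 1536-well plates. HEK293T ELG1-luciferase reporter cells receive test compound and are incubated 16 hr at 37 °C, 5% CO2; ONE-Glo added, 30 min room temperature, then luminescence read.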
ELG1 DNA repair = blocks ELG1-dependent DNA repair in HEK293T cells. AID 504467. hit rate 2.3% among 330,000. Potency, µM (doses to about 46.1 µM), without a hit: at the highest dose activity change, negative = inhibition, actives largely listed as inhibitors. HEK293T ELG1-luciferase reporter, luminescence, 16 h; DNA damage induced by 5-fluorouridine; note: % is set by controls: 0 for no effect and ±100 for the full control effect; nearly all actives have a fitted effect of over 55% in size
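Reporter activity after DNA damage by 5-fluorouridine is monitored. Compound-treated cells incubate 16 hr at 37 °C, then ONE-Glo is added for 30 min before luminescence reading.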
NPC1 promoter act = activates the NPC1 promoter; Huh7 NPC1 promoter luciferase reporter, 24 h; Potency, µM (titrated, usually from 9.22 µM), without a hit: at the top dose activation, usual class: activators; hit rate 2.4% among 320,000; note: % of control where 0% means no effect; nearly all actives have a fitted effect of over 60% in size
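Quantitative HTS used a cell-based reporter: Huh7 cells stably bearing the NPC1 promoter upstream of luciferase were treated with compounds for 24 h, and promoter activation was read as luminescence.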
FLuc counter = inhibits or activates purified firefly luciferase, miR-21 counter-screen | P08659 | purified FLuc, Km substrates, luminescence inhibition | Potency, µM (highest dose often 57.5 µM), for inactives: top-dose activity change, negative = inhibition, hits mostly inhibitors | hit rate 6.9% among 360,000 | AID 588342;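 note: plate controls were vehicle for no effect and reference inhibitor for full effect; nearly all actives have a fitted effect of over 55% in size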
Target sequence (P08659 whole entry, looked up): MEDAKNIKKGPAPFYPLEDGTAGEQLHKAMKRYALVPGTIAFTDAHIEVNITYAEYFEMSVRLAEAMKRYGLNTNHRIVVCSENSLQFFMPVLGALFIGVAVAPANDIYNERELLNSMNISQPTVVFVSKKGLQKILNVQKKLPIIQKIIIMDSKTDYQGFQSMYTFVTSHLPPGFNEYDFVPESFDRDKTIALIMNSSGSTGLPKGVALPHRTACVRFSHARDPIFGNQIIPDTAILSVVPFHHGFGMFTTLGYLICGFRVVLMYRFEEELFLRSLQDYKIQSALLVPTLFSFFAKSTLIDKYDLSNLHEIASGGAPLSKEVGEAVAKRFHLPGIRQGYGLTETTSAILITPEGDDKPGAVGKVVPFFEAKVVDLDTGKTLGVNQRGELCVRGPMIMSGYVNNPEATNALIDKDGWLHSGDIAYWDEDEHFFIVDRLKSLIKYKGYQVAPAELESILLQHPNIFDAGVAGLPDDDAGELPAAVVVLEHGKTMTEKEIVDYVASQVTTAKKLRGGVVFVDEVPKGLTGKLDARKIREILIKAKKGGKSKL
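Purified P. pyralis luciferase, 10 nM final, with Km-level 10 uM D-luciferin and 10 uM ATP in 50 mM Tris acetate pH 7.5, 10 mM Mg acetate, 0.01% Tween-20, 0.05% BSA; 6-point qHTS titration about 60 µM downward; luminescence read.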
Rab9 prom act = activators of Rab9 promoter. hit rate 2.8% among 320,000. AID 485297. Huh7 Rab9 promoter-luciferase reporter, luminescence, 24 h. Potency, µM (highest dose often 9.22 µM), inactives show at the top dose activation, negative = inhibition, most hits filed as activators; note: % of control where 0% means no effect; nearly all actives have a fitted effect of over 60% in size
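Rab9 promoter-driven luciferase in stably transfected Huh7 cells; 1500 cells/well rested 2 h, exposed to compound in DMSO for 24 h at 37 °C, 5% CO2. Luminescence read 10 min after adding luciferase reagent at ambient temperature.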
SMN2 splice enh = enhancers of SMN2 splice variant expression. HEK293 SMN2-luciferase splicing reporter, luminescence, 30-36 h. Potency, µM (doses to about 46.1 µM), without a hit: at the highest dose activity change, positive = activation, most hits filed as activators. hit rate 2.8% among 210,000; note: % of control where 0% means no effect; nearly all actives have a fitted effect of over 55% in size
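HEK293 cells carry an SMN2 minigene-luciferase reporter in which exon 7 inclusion puts luciferase in frame. Cells were seeded at 2000 cells/well, attached for 10-12 hours, then exposed to compounds for 30-36 hours at 37C before ONE-Glo luminescence.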
The depositor's hits bear a star; ? = inconclusive; nt = no result given; [ ] = dose if it differs, or a comment. Calls come from the whole dose curve; as a rule, active = well fitted curve in the direction sought with a large enough effect; inconclusive = small, poorly fitted or top-dose-only effect, or another doubt; inactive = no such curve, though single readings can be large; an effect the other way counts as inactive or inconclusive. Potency is the fitted concentration of half-maximal effect.

SMILES	ELG1 genotox	ELG1 DNA repair	NPC1 promoter act	FLuc counter	Rab9 prom act	SMN2 splice enh
O=C(Nc1ccc(OCc2cc(=O)n3c4c(sc3n2)CCCC4)cc1)c1cccc(F)c1	nt	nt	nt	-1%	nt	-7%
CCCNC(=O)c1ccc(N2CCC3(CC2)CC(c2ccccc2)=NO3)c(NC(=O)c2ccccc2)c1	-5%	6.5µM*	-1%	0%	0%	nt
O=S(=O)(c1cccc(F)c1)N1CCC(c2nc3ccccc3s2)CC1	nt	nt	nt	-5%	nt	-1%
O=C(COc1ccccc1)NCCc1csc(-c2ccc(Cl)cc2)n1	nt	nt	nt	-18%	nt	nt
CCS(=O)(=O)N1CCc2cc(C(=O)Nc3cc(C(F)(F)F)ccc3Cl)ccc21	nt	nt	nt	-13%	nt	nt
CN(C)/C=N/c1ncnc2c1cnn2-c1ccc(C(F)(F)F)cn1	?	?	2.5µM*	11µM*	?	14µM*
C/C(CC(=O)Nc1cc(C)ccn1)=N\NC(=O)c1cccc(C)c1O	5.8µM*	?	-10%	?	14%	nt
Cn1c(=O)c2sccc2n2c(CCCC(=O)Nc3ccc(Oc4ccc(Cl)cc4)cc3)nnc12	nt	nt	nt	-19%	nt	nt
CC(=O)c1ccc(NC(=O)COc2ccccc2-c2nc(-c3cccc(C)c3)no2)cc1	nt	nt	nt	-6%	nt	nt
CC1=C(c2ccc(F)cc2)S(=O)(=O)N=C1N1CCC(C(=O)NCCc2cccc(C)c2)CC1	nt	nt	nt	0%	nt	nt
CC1=NN(c2ccc(C)cc2)C(=O)/C1=C/c1ccc(-c2cc([N+](=O)[O-])ccc2O)o1	-7%	?	0%	12µM*	-4%	nt
Cc1cc(NC(=O)c2ccc(Cl)cc2)cc(C)c1OCC(=O)N1CCOCC1	10%	?	3.2µM*	1.7µM*	?	nt
COc1cccc(NC(=O)CSc2nc3c(oc4ccccc43)c(=O)n2Cc2ccco2)c1	nt	nt	nt	-4%	nt	1%
CC(=O)Nc1ccc(S(=O)(=O)Nc2cccc(-c3nc4ccccc4o3)c2)cc1	-7%	?	-3%	-16%	-6%	-26%
COc1cccc(Nc2nc(-c3sc(NC(=O)CC(C)C)nc3C)cs2)c1	-9%	?	-7%	?	-7%	-23%
O=C(C1CCC(CNS(=O)(=O)c2cccc3nsnc23)CC1)N1CC=C(c2ccccc2)CC1 (configuration not stated)	-10%	21µM*	4%	-1%	-8%	-34%
O=C(Nc1cccc([N+](=O)[O-])c1)c1ccc2ccccc2c1O	15%	?	?	0.67µM*	?	nt
CCOC(=O)c1oc2nc3c(cc2c1N)CCCC3	?	?	1.4µM*	5.4µM*	1.4µM*	nt
Cc1ccc(/C=C/C(=O)NC2CCCCCCC2)o1	?	?	28%	24µM*	?	?
CCCCN(CC)C(=O)CSc1c2c(nc3ccc(Cl)cc13)CCCC2	nt	nt	nt	3%	nt	-13%
CCOc1ccccc1NC(=O)c1nc(SC(C)C)ncc1Cl	nt	nt	nt	-10%	nt	7%
CCOC(=O)c1c(NC(C)=O)c2c3c(sc2n1Cc1ccc(Cl)cc1)CCCC3	nt	nt	nt	-2%	nt	5%
COc1ccc2oc(=O)c(C(=O)Nc3ccccc3C)cc2c1	?	?	3.2µM*	1.7µM*	3.2µM*	nt
COc1ccc(-n2nnc3c(SCC(=O)NCC4CCCO4)ncnc32)cc1 (configuration not stated)	2%	17%	-4%	11µM*	-2%	0%
Clc1cnc(N/N=C/c2cccs2)c(Cl)c1	?	?	2.2µM*	9.5µM*	4µM*	?
SMILES	ELG1 genotox	ELG1 DNA repair	NPC1 promoter act	FLuc counter	Rab9 prom act	SMN2 splice enh
CC1CCN(C(=O)CSc2nnc(-c3cccs3)o2)CC1	20%	?	13%	-14%	21%	nt
CCCC(=O)Nc1ccc2nc(SCC(=O)N3CCCC3)sc2c1	0%	?	0%	?	1%	nt
CCOC(=O)c1ccc(NC(=O)NCCOCCn2c(=O)oc3ccccc32)cc1	nt	nt	nt	-4%	nt	-43%
CCc1ccccc1NC(=O)Nc1cccc(F)c1	-5%	?	-4%	?	1%	-4%
Nc1nc(-c2ccccn2)nc(N)c1Cc1ccc(Cl)cc1Cl	3%	13%	-32%	?	-19%	-73%
COCc1c(CCl)cnc(C)c1O	5%	3%	-2%	17µM*	4%	nt
CCN(CC)S(=O)(=O)c1ccc2c(c1)N(CC(=O)N1CCN(c3cccc(Cl)c3)CC1)C(=O)CO2	nt	nt	nt	0%	nt	nt
Cn1c(O)c(C2=c3ccccc3=NC2=O)[nH]c1=S	-1%	2%	21%	-4%	8%	8%
Cc1ccc(OCC(=O)Nc2ccc(N3CCCC3)cc2)cc1C	4%	?	2%	-5%	8%	2%
Cc1c(-c2nc(N)nc(Nc3ccccc3F)n2)oc2ccccc12	4µM*	?	1.6µM*	3µM*	0.89µM*	11µM*
COc1ccccc1NC(=O)CCS(=O)(=O)c1ccc2nc(C)sc2c1	nt	nt	nt	-1%	nt	nt
O=C(NCc1ccco1)c1ccc(Cn2c(SCc3ccc(F)cc3)nc3cccnc32)cc1	nt	nt	nt	6µM*	nt	nt
Cc1ccc(Cc2cnc(NC(=O)c3ccc4c(c3)CC(c3ccccc3)OC4=O)s2)cc1 (configuration not stated)	nt	nt	nt	0%	nt	52%
COc1ccc(-c2csc(NC(=O)CCN3C(=O)C4CC=CCC4C3=O)n2)cc1OC (configuration not stated)	-2%	?	2%	17µM*	1%	nt
O=C(Nc1ccc(N=Nc2ccccc2)cc1)c1cccc(Cl)c1	10%	29%	5%	-1%	0%	17%
CC(=O)c1ccc(NC(=O)C(Cc2ccccc2)NS(=O)(=O)c2ccc3c(c2)CCC(=O)N3)cc1 (configuration not stated)	nt	nt	nt	-2%	nt	10%
COC(=O)c1c(NC(=O)C2CC2)sc(C(=O)Nc2ccccc2)c1C	11%	?	?	?	?	1.1µM*
O=C(NNC(=O)c1ccc(Cl)cc1Cl)c1ccncc1	7%	?	2%	13µM*	0%	?
O=Cc1ccc(-c2nc3ccccc3s2)o1	?	?	27%	11µM*	?	11µM*
CCN(CC(=O)Nc1c(C(=O)OC)[nH]c2ccc(Cl)cc12)c1ccc2c(c1)OCO2	-22%	23µM*	4%	-11%	9%	nt
CN(C)Cc1c(O)ccc2c1O/C(=C\C=C\c1ccccc1)C2=O	-9%	13%	0%	13µM*	1%	nt
Fc1ccc(/C=C2\CCCC3=C2Nc2ncnn2C3c2ccc(F)cc2)cc1 (configuration not stated)	-3%	4.6µM*	-10%	-3%	0%	-16%
Cc1cccc(N2CCN(C(=O)CSCc3c(C)noc3C)CC2)c1C	-4%	10%	-17%	?	-24%	-74%
COC(=O)c1ccc(NC(=O)Cn2ccn3nc(-c4ccc(OC)cc4)cc3c2=O)cc1	nt	nt	nt	3%	nt	nt
O=C(O)/C=C\C(=O)Nc1ncn[nH]1	nt	nt	nt	nt	nt	3%[9.22 µM]
CCOC(=O)CSc1nnc(NC(=O)c2ccc3c(c2)OCO3)s1	19%	13%	-6%	1.1µM*	10%	nt
O=C(O)c1ccc(Nc2nc(-c3ccccc3)cs2)cc1	-2%	?	0.4µM*	0.67µM*	0.4µM*	2.5µM*
